From PubChem BioAssay AID2642 (Johns Hopkins Ion Channel Center, 2010) come the findings set out here.

The campaign covered roughly 310,000 compounds. About 3,900 (1.3%) were called active.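 The calls were made as follows: active = compounds whose thallium flux B-score, printed positive for inhibition, exceeds three library SD while starting fluorescence stays within three; inactive = the rest.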 Shown is part of a subset that was picked to be rich in actives.

The assay deals with Potassium voltage-gated channel subfamily KQT member 1 (Homo sapiens) (UniProt P51787). Kind of assay: KCNQ1 potassium current blockers – cell-based, thallium flux, high-throughput, primary screen (AID 2642).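 Also: channel opened by potassium depolarization with thallium stimulus after 20 min compound exposure.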 The following applies: CHO-K1 KCNQ1, FluxOR thallium flux fluorescence, at 10 µM; hits give high values.
Potassium voltage-gated channel subfamily KQT member 1 (Homo sapiens), sequence (P51787 whole entry, looked up): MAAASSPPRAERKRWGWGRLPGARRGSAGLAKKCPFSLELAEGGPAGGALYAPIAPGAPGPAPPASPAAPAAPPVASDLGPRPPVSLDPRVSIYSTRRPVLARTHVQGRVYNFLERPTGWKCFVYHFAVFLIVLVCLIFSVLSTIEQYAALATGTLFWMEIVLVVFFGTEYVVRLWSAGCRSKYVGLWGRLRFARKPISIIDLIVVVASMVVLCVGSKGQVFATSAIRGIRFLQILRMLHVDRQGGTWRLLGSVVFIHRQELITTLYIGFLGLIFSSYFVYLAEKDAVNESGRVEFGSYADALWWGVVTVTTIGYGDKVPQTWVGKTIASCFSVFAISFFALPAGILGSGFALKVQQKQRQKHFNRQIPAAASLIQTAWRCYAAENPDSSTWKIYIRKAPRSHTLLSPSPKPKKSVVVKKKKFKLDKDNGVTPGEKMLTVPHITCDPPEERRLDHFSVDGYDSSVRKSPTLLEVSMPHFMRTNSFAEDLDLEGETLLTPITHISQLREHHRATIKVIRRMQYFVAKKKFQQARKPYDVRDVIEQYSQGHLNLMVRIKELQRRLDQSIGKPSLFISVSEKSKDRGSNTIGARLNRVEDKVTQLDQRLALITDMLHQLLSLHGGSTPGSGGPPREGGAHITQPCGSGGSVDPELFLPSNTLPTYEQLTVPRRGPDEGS
As to `Fc1ccc(N2N=C(c3cccs3)CC2c2ccco2)c(F)c1` (stereo not drawn), the B-score was 6 (active).
Take `COc1ccc(C(=O)NC2CCCc3c2cnn3-c2cccc(C)c2C)c(OC)n1` (stereo not drawn): the B-score is 11 (active).
On to `COc1ccc(-c2cc(C(F)(F)F)nc(S(C)(=O)=O)n2)cc1OC`, for which the B-score is 7 (active).
Next, `Cc1ccc2c(c1)N(CC(=O)NCC1CCCO1)C(=O)CO2` (stereo not drawn): “inactive”; `N#Cc1c(-c2ccccc2)c(-c2ccccc2)n[nH]c1=O`: “inactive”.
Next, `CCCOc1ccc2c3c(c(=O)oc2c1OCCC)CCC3`: 8 (active); `O=C(c1cc2sccc2n1Cc1ccc(F)cc1)N1CCc2ccccc21`: “inactive”; `Nc1cc(OC(=O)c2ccccc2Br)nn1S(=O)(=O)c1ccccc1`: “inactive”.
As for `Cc1ccc(S(=O)(=O)N2CCN(C)CC2)cc1`, the B-score result is “inactive”.
Next, `CCOC(=O)c1ccc(NC(=O)CSc2nnc(COc3ccccc3OC)n2C)cc1`: “inactive”.
With `NS(=O)(=O)c1ccc(NC(=S)NC(=O)c2cccc(Br)c2)cc1` the entry was “inactive”.
Next, `Cc1nc(C(=O)N2CCCC(C(=O)c3ccc(Cl)cc3)C2)cs1` (stereo not drawn): “inactive”.
Consider `Cc1ccccc1NC(=O)c1cc(S(=O)(=O)Nc2cccc(C(=O)O)c2)ccc1Cl`, for which the B-score entry was “inactive”.
As for `COc1ccc(Cl)cc1NC(=O)NC(C)C(C)(C)C` (stereo not drawn), the B-score entry is “inactive”.
`COc1ccc(OC)c(Nc2nc3ccccc3n3cnnc23)c1`: the B-score entry is “inactive”.
Take `CCCC1CCC(=NNC(=S)NCCc2ccccc2)CC1` (stereo not drawn): the B-score is 7 (active).
Take `CCCCCCOC(=O)NCC(O)c1ccccc1` (stereo not drawn): the B-score entry was “inactive”.
As for `CC(C)C[C@H](NC(=O)N1CCn2c1nc1ccccc12)C(=O)NC1CC1`, the B-score entry is “inactive”.
With `COc1ccc(C(=O)N2CCc3cc(OC)c(OC)cc3C2c2cccc([N+](=O)[O-])c2)cc1` (stereo not drawn) the figure was 7 (active); with `COc1ccccc1C1SCCN1C(=O)c1ccc([N+](=O)[O-])cc1` (stereo not drawn), “inactive”; with `COc1ccc(C(=O)OCC(=O)Nc2cccc(C(C)=O)c2)cc1OC`, “inactive”.
Next, `Cn1c(=O)c2c(nc(N3CCOCC3)n2CCNC2=NCCC2)n(C)c1=O`: “inactive”; `COc1ccc(C)cc1NC(=S)Nc1ccccc1SC`: “inactive”.
As for `CC(C)OCCCNc1ncnc2c1[nH]c1ccc(F)cc12`, the B-score is 9 (active).
With `CN(C)CCCN(C(=O)c1ccc(S(=O)(=O)N2CCCc3ccccc32)cc1)c1nc2ccc(F)cc2s1` the entry was “inactive”; with `COc1ccccc1Cn1c(C)nnc1-c1cnn(C)c1N`, “inactive”; with `COc1ccc(S(=O)(=O)NCCc2c[nH]c3ccccc23)cc1OC`, “inactive”.
With `CCOCc1nnc(NC(=O)CCC2CCCCC2)s1` the entry was “inactive”.
